Screening results: PubChem, several laboratories
This is a sample that favours compounds with a hit; in the whole collection about 6.9% have one here.
Beta apoptosis: blocks beta cell apoptosis | INS-1E cytokine-induced death, ATP luminescence, 48 h; percent of positive-control rescue, neutral wells zero | protection from apoptosis, % (no concentration beside the values) | 0.8% of 300,000 active | AID 435005;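 active = Every replicate reaches about 75%, or at least half do and their mean reaches it too, limit read from the data; inconclusive = At least half of replicates reach the limit but their mean does not; inactive = Under half of replicates reach the limit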;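 note: 0% = cytokine-treated negative control wells and 100% = positive control rescue; higher means more ATP so stronger rescue from cytokine killing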
MPTP inh: inhibitors of mitochondrial permeability transition pore; isolated mouse mitochondria, Ca2+ swelling absorbance, 30 min; 1.4% of 360,000 active; inhibition, % at 10 µM; AID 602449;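 active = inhibition of 50% or more, scaled per plate between neutral and stimulator controls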;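 note: 0% = DMSO wells given calcium and 100% = 1 mM EGTA wells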
SKKanGAS inh: blocks kanamycin growth of S. pyogenes SKKanGAS strain | BacTiter-Glo, 6 h | inhibition, % at 7.5 µM | 1.3% of 300,000 active;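 active = mean replicate score, as percent of positive control median, at least 50; inconclusive = mean below 50 but one replicate at or above 50; inactive = mean and every replicate below 50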;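 note: strain carries kanamycin resistance gene driven by streptokinase promoter and grows in 40 µg/ml kanamycin; loss of luminescence reflects streptokinase promoter inhibition or plain growth inhibition; 0% = median of DMSO wells and 100% = positive control at its reference dose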
Mdm2 MdmX PPI: inhibitors of human Mdm2/MdmX interaction. O15151+Q00987. SaOS-2 split-luciferase Mdm2/MdmX complementation, luminescence. inhibition, % at 8 µM. 3% of 330,000 active. AID 485346;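 active = inhibition of at least 50% at 8 µM in the primary screen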
Target sequence (O15151 whole entry, looked up): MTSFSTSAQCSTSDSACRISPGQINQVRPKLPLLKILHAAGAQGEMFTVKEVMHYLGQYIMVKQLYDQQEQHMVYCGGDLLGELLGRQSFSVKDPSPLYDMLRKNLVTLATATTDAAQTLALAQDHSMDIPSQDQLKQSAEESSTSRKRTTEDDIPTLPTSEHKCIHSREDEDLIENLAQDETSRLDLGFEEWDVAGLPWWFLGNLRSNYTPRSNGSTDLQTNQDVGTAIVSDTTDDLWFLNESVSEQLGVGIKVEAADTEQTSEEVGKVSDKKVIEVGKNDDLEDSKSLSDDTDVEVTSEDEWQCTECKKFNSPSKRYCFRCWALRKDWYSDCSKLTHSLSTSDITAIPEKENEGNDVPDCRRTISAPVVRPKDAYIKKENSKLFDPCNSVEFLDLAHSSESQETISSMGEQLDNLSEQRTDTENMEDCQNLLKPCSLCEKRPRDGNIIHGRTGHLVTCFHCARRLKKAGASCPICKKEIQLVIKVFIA
Target sequence (Q00987 whole entry, looked up): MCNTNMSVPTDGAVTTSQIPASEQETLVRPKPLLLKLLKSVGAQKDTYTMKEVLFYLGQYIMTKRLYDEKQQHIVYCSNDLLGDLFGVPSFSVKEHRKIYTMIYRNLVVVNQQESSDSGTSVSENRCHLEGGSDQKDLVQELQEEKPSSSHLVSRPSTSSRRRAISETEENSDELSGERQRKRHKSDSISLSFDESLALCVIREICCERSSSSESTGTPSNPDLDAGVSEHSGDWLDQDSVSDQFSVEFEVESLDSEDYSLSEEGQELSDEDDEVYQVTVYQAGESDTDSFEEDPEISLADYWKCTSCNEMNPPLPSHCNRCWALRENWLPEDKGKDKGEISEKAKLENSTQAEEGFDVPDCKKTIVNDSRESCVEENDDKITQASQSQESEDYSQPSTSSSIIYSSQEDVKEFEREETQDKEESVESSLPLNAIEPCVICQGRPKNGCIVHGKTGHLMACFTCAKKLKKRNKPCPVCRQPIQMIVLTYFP
CSC inhib: blocks cancer stem cells. cancer stem cell-like cells viability, luminescence. inhibition, % at 7.5 µM. 1.1% of 300,000 active; in the data active = inhibition above about 75%; inconclusive = no clear call, values can overlap the other calls; tested in HMLE shEcad cells
NR3A LBD binder: NR3A (human) ligand-binding domain modulation; Tm shift relative to glycine control, % at 25 µM; 2.5% of 340,000 active; NR3A LBD differential scanning fluorimetry, Tm shift; 0% = protein alone, 100% = glycine-bound protein;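 active = melting temperature shift of at least 10% of the positive control shift, at one fixed dose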
MPTP counter: mitochondrial membrane potential, counter-screen | isolated mitochondria, Rhodamine 123 fluorescence | inhibition, % at 10 µM | 78% of 5,000 active | AID 624504 | shares compounds with MPTP inh; in the data active = inhibition above about 22%;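 note: 0% = DMSO vehicle and 100% = positive control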
MPTP abs DR: MPTP inhibition, dose response swelling confirmation; shares compounds with MPTP inh; isolated mitochondria swelling, absorbance; IC50, µM; 58% of 780 active; in the data active = IC50 below about 20 µM
MPTP counter DR: active in counter-screen for permeability transition pore inhibitors; IC50, µM; shares compounds with MPTP inh; isolated mitochondria counterscreen, fluorescence read-out; 49% of 780 active; in the data active = IC50 below about 80 µM
* hit, by the source's call; i = inactive; u = inconclusive; x = no result given.

SMILES	Beta apoptosis	MPTP inh	SKKanGAS inh	Mdm2 MdmX PPI	CSC inhib	NR3A LBD binder	MPTP counter	others
COc1ccc(-n2nc(C(=O)NCCCN3CCCC3=O)c3c4ccccc4n(C)c3c2=O)cc1Cl	8.4	-0.4	23.8	10.7	-10.7	-0.8	x
Fc1ccc(NC(=S)N2CCN(c3cccc(C(F)(F)F)c3)CC2)cc1	8.3	100.8*	0.2	11.1	6.3	-2.8	74.5*
CCc1ccc(NC(=O)c2ccc3c(c2)CCN3S(C)(=O)=O)cc1	x	1.6	x	x	x	x	x
Cc1cc(C(=O)NCc2csc(-c3ccccc3)n2)no1	2.2	-1.5	7.1	-19.0	4.3	2.2	x
N#Cc1c(C(F)(F)F)cc(=O)n2c1[nH]c1ccccc12	19.6	91.7*	38.8	31.8	62.8	0.7	93.6*
CCOc1ccccc1C1c2[nH]c3ccccc3c2C[C@H]2C(=O)N(C3CC3)CC(=O)N12 (some centres undefined)	0.0	0.4	0.8	18.0	-10.5	0.0	x
COc1ccc(CNCC(O)COc2cccc3c2OC(C)(C)C3)cc1 (centres undefined)	71.5	74.9*	-10.4	32.3	-8.4	-0.2	46.4*
CC(=O)c1ccc(OCC(=O)c2cc(C)n(-c3ccc4c(c3)OCO4)c2C)cc1	61.8	80.2*	-0.3	21.3	1.1	-0.9	84.8*
CCCCc1cc(=O)oc2cc(C)cc(O)c12	0.4	85.8*	10.6	22.6	-12.0	-5.6	95.5*
O=C(Nc1ccc(Oc2ccccc2)cc1)C1CCN(c2c3c(nc4ncnn24)CCC3)CC1	58.0	67.4*	12.9	36.6	4.0	-12.6	76.2*
COc1cc(/C=C2/C(=O)c3cccc([N+](=O)[O-])c3C2=O)c(Br)cc1O	-5.4	134.3*	x	x	42.0	-1.2	53.1*
Cc1ccc(S(=O)(=O)N2CCOCC2)cc1NC(=O)COC(=O)c1ccc(Br)o1	x	-0.4	x	x	x	1.4	x
C#CCOCCOCCOCCNc1nc(N2CCN(C(=O)[C@H](CCCN=C(N)N)n3cc(C(N)[C@@H](C)CC)nn3)CC2)nc(N2CCN(C(=O)[C@H](CCCCN)n3cc([C@@H](N)[C@H](C)CC)nn3)CC2)n1 (some centres undefined)	4.4	100.6*	x	-20.2	-3.3	0.7	-6.3	MPTP abs DR=1.47*;MPTP counter DR=>80
CC(C)c1ccc(CC(=O)N2CCC2(C)C(=O)Nc2ccc3c(c2)OCCO3)cc1 (centres undefined)	x	0.6	x	x	x	x	x
O=C(Cn1nc2n(c1=O)-c1ccccc1SC2)N/N=C/c1cccnc1	-4.2	2.0	-1.0	29.4	6.7	0.2	x
S=C(Nc1ccc(OCc2ccccc2)cc1)Nc1cccc(Cl)c1Cl	1.1	85.6*	-12.4	2.7	3.9	11.9*	79.0*
CCOC(=O)C1=C(C)OC(N)=C(C#N)C1c1ccc(C)s1 (centres undefined)	0.5	-0.4	2.0	14.7	3.7	-1.6	x
Cc1c(C(=O)Nc2ccc(Cl)cc2)c2ccccn2c1CCc1ccncc1	12.0	85.3*	-6.9	-14.2	20.6	-13.7	90.3*
Clc1ccc2c(c1)c1ccccc1n2CN1CCOCC1	1.4	2.1	-6.9	1.4	-4.5	-7.1	x
CCOC(=O)/C(=N\Nc1ccc(C(C)=O)cc1)c1csc(Nc2ccccc2)n1	14.1	64.4*	-6.2	23.0	13.5	14.9*	-8.9	MPTP abs DR=i;MPTP counter DR=12.4*
COc1cccc(C(=O)NNC2=C(C(=O)C(F)(F)F)CCC2)c1	0.8	62.6*	-1.9	23.1	23.9	1.3	45.3*
Cc1cc(=O)[nH]c(SCC(=O)Nc2ccc(Br)cc2)c1C#N	6.3	96.0*	55.3*	-4.1	45.9	2.6	89.9*
O=C(Cc1cccs1)NNC(=S)NCc1ccc(Cl)cc1	0.8	-6.0	-16.9	-0.3	-0.1	-2.6	x
OC(CN1CCCCC1)CN(c1ccccc1)c1ccccc1 (centres undefined)	2.0	1.9	3.3	17.3	-10.3	4.4	x
O=C(CCC(=O)N1CCCC1)Nc1ccc(Cl)c(Cl)c1	-4.8	-1.0	-10.0	-8.1	-16.9	1.5	x
SMILES	Beta apoptosis	MPTP inh	SKKanGAS inh	Mdm2 MdmX PPI	CSC inhib	NR3A LBD binder	MPTP counter	others
COC(=O)c1ccc2nc(Nc3nc4ccc(F)cc4s3)sc2c1	-4.0	89.2*	19.1	x	53.4	12.4*	71.7*
O=C(Nc1cccc(C(F)(F)F)c1)N1CCN(C(=O)Nc2cccc(C(F)(F)F)c2)CC1	0.1	63.6*	-3.3	-2.0	-2.0	-0.7	71.0*
NS(=O)(=O)c1ccc(CCNc2ncnc3sccc23)cc1	42.6	73.7*	-4.3	15.1	1.5	18.9*	80.8*
CCc1ccccc1NCC(=O)Nc1ccc(Cl)c(C(F)(F)F)c1	x	68.7*	-0.8	41.0	x	20.6*	86.4*
O=C(NC(Cc1ccccc1)c1nc2ccccc2[nH]1)c1ccc(Cl)c([N+](=O)[O-])c1 (centres undefined)	-2.1	92.6*	6.9	15.0	2.8	7.0	91.3*
CSCc1cc(N(C)c2ccccc2)nc(-c2ccccc2)n1	9.1	0.3	28.7	-16.4	18.4	-1.3	x
CCCc1cc(O)c2c(C)cc(=O)oc2c1	-3.5	82.4*	-0.9	14.0	5.8	-44.6	87.5*
N#Cc1c(NC(=O)CCN2C(=O)c3ccccc3C2=O)oc(-c2ccccc2)c1-c1ccccc1	2.8	0.4	8.0	13.4	1.2	-1.6	x
COc1ccc(C(CNC(=O)c2ccc(S(=O)(=O)N3CCCC3)cc2)N(C)C)cc1OC (centres undefined)	-8.1	1.9	-0.8	-11.7	x	0.0	x
COc1ccc(CNc2ncnc3c2[nH]c2ccccc23)cc1	43.0	90.8*	2.7	15.3	15.3	-7.1	90.9*
Cc1onc(-c2c(F)cccc2Cl)c1C(=O)OCc1cnc(Cl)s1	2.2	52.2*	10.7	22.6	-8.8	-1.9	5.5	MPTP abs DR=i;MPTP counter DR=65.7*
S=C(NCc1ccco1)Nc1cc(Cl)c(Cl)cc1Cl	-4.2	88.3*	6.6	2.5	-7.3	-1.7	85.0*
COc1ccccc1/C=N\NC(=O)c1ccc(COc2ccc(C)c(C)c2)o1	-6.0	5.0	4.5	-2.6	0.1	-6.8	x
O=Cc1ccc(Sc2nnc(-c3ccccc3)o2)c([N+](=O)[O-])c1	-7.5	10.6	-6.2	22.7	45.4	3.4	x
COc1ccc(N(CC(=O)NCC2CCCO2)C(=O)CCC(=O)Nc2cc(C)on2)cc1OC (centres undefined)	-0.6	0.6	-3.1	19.7	-6.8	-2.0	x
O=C(CNS(=O)(=O)c1ccc(Br)s1)N1CCN(c2ccc(F)cc2)CC1	4.3	1.4	12.6	8.9	-3.6	-1.2	x
C[C@@H]1CN([C@H](C)CO)C(=O)CCCn2cc(nn2)CO[C@H]1CN(C)S(=O)(=O)c1ccc(Oc2ccccc2)cc1	x	0.3	x	x	x	x	x
Cc1cc2c(cc1C)C(c1ccccc1Br)CC(=O)N2 (centres undefined)	-1.8	1.1	23.9	16.5	7.3	-3.5	x
